Reference: the supplement of paper PMC6411743
± gives the standard deviation of the averaged measurements. About 6,500 targets were measured; listed, in parts, are those with the largest changes and a random draw of the rest.

Compound: Nc1ncnc2c1ncn2[C@@H]1O[C@H](COP(=O)(O)OP(=O)(O)OP(=O)(O)O)[C@@H](O)[C@H]1O [adenosine triphosphate]
Assay: NP40-soluble protein abundance relative to vehicle (solubility fold change) (ratio); higher = more soluble protein in presence of ATP
In short: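 Values are fold changes against the detergent-processed vehicle, based on vsn-normalised intensities. Jurkat crude lysate was treated at eight concentrations from 0.1 to 10 mM (10 min at room temperature, then 3 min at 37 °C), solubilised with 0.8% NP40 and benzonase, ultracentrifuged and analysed by TMT-labelled LC-MS/MS over three independent experiments.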

Chain of UniProt P10746 (P10746 whole entry): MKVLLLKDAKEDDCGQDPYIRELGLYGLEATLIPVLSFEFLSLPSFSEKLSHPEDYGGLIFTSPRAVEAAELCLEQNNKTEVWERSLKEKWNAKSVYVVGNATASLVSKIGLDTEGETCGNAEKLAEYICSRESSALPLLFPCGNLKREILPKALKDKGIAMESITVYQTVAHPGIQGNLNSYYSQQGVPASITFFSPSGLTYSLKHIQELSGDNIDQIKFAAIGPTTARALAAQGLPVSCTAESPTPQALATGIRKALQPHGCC
Chain of UniProt O95625 (O95625 whole entry): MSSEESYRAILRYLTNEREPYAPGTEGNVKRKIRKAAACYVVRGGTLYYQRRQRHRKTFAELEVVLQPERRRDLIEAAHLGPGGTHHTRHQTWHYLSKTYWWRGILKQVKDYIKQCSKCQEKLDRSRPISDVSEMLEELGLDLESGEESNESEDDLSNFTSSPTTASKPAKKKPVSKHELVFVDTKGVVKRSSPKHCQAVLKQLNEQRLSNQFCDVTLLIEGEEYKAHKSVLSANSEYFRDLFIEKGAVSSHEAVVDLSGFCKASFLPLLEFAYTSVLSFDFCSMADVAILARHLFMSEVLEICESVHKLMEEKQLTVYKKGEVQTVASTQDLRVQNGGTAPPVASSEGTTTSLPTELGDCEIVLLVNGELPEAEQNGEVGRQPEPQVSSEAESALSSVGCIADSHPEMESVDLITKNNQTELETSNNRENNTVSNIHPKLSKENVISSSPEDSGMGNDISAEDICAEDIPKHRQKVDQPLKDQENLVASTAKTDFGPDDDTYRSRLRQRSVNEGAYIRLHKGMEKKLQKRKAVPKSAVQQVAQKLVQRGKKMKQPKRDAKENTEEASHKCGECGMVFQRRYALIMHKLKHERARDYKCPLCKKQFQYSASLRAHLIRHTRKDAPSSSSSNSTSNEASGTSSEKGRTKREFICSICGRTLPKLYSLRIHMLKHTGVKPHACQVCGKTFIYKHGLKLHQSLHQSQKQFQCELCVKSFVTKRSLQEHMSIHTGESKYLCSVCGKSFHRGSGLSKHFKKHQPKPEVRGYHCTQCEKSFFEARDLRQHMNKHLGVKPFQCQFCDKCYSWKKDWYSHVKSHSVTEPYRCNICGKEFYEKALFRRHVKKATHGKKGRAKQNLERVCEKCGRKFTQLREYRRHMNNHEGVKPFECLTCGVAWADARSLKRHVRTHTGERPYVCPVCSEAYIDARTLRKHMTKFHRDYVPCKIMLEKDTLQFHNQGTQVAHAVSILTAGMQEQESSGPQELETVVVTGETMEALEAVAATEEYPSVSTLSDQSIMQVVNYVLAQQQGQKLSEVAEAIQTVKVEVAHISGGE
Chain of UniProt P16150 (P16150 whole entry): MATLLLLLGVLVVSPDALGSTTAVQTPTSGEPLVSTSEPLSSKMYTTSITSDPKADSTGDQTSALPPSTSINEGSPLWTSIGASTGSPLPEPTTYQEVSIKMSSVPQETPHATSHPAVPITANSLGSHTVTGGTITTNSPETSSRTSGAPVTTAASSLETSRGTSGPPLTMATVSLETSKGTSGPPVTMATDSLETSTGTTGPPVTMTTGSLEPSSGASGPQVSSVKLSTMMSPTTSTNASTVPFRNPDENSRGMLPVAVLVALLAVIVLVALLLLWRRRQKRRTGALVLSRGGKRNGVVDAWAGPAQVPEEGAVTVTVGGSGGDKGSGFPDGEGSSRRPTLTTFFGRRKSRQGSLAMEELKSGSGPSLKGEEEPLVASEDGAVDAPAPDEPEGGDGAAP
Chain of UniProt P35251 (P35251 whole entry): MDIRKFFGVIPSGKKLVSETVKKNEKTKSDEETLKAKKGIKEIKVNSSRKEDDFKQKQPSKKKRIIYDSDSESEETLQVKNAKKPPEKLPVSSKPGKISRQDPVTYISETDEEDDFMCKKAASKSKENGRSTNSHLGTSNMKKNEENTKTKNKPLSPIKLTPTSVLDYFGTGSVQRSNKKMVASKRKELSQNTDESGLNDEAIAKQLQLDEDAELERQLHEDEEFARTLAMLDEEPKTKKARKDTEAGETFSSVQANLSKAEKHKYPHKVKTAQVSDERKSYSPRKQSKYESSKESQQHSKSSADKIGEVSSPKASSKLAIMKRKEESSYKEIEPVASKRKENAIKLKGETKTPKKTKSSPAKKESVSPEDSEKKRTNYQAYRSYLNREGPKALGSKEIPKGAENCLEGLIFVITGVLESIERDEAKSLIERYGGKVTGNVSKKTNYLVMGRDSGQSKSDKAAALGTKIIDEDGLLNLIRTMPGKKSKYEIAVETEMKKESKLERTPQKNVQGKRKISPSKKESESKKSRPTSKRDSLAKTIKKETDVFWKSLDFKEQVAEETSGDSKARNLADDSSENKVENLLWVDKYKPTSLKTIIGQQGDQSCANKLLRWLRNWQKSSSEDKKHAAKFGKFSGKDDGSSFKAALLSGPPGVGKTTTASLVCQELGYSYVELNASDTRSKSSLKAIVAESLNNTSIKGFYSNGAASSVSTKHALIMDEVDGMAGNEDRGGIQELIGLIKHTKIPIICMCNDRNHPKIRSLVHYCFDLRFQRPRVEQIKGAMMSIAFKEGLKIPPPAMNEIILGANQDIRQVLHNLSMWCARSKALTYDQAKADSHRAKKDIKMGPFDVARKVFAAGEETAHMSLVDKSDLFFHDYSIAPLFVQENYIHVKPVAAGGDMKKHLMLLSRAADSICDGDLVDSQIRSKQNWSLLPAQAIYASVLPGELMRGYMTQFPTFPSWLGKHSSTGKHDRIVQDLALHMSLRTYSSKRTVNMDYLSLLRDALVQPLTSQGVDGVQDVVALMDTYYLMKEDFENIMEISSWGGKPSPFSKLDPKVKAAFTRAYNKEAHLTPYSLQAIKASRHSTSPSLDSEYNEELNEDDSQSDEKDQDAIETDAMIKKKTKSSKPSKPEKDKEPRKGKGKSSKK
Chain of UniProt P10606 (P10606 whole entry): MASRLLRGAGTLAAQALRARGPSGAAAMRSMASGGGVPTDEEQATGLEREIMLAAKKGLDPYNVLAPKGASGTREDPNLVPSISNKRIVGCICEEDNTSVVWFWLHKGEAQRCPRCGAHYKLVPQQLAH
Chain of UniProt P54274 (P54274 whole entry): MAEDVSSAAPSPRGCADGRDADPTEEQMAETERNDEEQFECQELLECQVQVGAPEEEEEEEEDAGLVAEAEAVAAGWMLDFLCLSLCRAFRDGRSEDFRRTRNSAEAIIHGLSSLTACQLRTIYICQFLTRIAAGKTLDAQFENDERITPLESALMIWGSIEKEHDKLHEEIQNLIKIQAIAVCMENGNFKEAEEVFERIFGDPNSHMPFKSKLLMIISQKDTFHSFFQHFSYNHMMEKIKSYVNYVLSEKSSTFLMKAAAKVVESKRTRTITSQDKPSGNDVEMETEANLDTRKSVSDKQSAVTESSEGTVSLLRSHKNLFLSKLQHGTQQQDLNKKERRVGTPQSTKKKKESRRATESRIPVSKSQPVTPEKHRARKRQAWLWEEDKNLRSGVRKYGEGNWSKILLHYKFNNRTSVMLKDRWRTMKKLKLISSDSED
Chain of UniProt P49756 (P49756 whole entry): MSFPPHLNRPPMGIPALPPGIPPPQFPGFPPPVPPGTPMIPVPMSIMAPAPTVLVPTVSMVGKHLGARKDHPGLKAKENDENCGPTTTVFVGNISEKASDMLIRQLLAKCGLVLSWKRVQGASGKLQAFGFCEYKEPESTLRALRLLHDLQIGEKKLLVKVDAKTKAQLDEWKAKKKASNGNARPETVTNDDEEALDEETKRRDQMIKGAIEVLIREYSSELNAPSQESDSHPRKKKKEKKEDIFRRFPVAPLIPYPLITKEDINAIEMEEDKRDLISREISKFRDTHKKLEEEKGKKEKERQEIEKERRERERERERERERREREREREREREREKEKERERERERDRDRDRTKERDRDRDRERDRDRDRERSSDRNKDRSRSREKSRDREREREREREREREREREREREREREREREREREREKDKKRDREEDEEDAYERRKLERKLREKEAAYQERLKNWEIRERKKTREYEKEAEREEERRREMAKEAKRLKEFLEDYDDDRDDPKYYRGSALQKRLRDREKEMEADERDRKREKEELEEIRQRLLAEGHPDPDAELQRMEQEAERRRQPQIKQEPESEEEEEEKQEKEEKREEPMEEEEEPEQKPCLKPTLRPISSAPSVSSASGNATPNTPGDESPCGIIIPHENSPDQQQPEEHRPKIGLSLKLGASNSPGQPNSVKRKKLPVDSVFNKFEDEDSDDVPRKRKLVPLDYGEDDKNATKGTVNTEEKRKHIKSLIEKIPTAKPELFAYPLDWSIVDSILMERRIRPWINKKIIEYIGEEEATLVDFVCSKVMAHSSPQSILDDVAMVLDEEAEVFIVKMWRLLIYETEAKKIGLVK
Chain of UniProt P53677 (P53677 whole entry): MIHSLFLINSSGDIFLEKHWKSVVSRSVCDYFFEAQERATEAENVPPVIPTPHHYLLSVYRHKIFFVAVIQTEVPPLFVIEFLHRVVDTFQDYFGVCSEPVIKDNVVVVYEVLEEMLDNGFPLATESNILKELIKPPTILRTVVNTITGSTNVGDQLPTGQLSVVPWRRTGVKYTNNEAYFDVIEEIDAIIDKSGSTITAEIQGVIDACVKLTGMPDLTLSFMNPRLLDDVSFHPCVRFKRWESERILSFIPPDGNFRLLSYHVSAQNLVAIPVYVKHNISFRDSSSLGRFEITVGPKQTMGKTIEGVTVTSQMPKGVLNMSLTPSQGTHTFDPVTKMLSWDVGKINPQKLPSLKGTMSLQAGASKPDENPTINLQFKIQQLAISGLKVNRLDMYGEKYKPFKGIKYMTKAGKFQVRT
Chain of UniProt O75446 (O75446 whole entry): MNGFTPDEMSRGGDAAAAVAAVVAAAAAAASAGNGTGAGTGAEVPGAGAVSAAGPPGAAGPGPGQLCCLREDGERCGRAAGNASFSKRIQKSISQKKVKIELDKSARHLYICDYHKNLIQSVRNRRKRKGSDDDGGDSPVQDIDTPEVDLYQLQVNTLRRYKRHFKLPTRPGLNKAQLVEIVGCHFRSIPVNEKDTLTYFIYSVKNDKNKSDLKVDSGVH
Chain of UniProt P56381 (P56381 whole entry): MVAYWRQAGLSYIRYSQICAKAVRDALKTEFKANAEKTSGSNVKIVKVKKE

Target	NP40-soluble protein abundance (concentration: 1mM)	NP40-soluble protein abundance (concentration: 2mM)	NP40-soluble protein abundance (concentration: 4mM)	NP40-soluble protein abundance (concentration: 6mM)	NP40-soluble protein abundance (concentration: 8mM)	NP40-soluble protein abundance (concentration: 10mM)
UROS (UniProt P10746)	0.973 ± 0.029	0.988 ± 0.041	0.98 ± 0.061	0.968 ± 0.038	0.95 ± 0.059	0.927 ± 0.054
MRPS25 (UniProt P82663)	0.942 ± 0.092	0.951 ± 0.066	0.96 ± 0.043	0.881 ± 0.09	0.915 ± 0.081	0.928 ± 0.078
CD53 (UniProt P19397)	0.898 ± 0.042	0.833 ± 0.05	0.85 ± 0.06	0.832 ± 0.049	0.823 ± 0.07	0.791 ± 0.093
UniProt P35251|P35251-2	1.23 ± 0.086	1.36 ± 0.093	1.45 ± 0.1	1.58 ± 0.11	1.51 ± 0.069	1.56 ± 0.084
UniProt P50750-2|P50750	1.18 ± 0.047	1.26 ± 0.047	1.38 ± 0.018	1.47 ± 0.13	1.64 ± 0.058	1.7 ± 0.1
COX5B (UniProt P10606)	0.9588 ± 0.0074	0.963 ± 0.013	0.966 ± 0.032	1.01 ± 0.028	0.936 ± 0.055	0.929 ± 0.012
PHKA2 (UniProt P46019)	0.975 ± 0.071	0.9386 ± 0.0054	0.92 ± 0.033	0.932 ± 0.087	0.95 ± 0.028	0.919 ± 0.029
UniProt O96028|O96028-3|O96028-5	1.31 ± 0.054	1.45 ± 0.072	1.54 ± 0.11	1.62 ± 0.12	1.62 ± 0.12	1.74 ± 0.18
GAA (UniProt P10253)	0.981 ± 0.012	1.01 ± 0.021	1 ± 0.028	0.972 ± 0.015	0.962 ± 0.055	0.997 ± 0.033
UniProt Q03933-2|Q03933	0.912 ± 0.029	1.05 ± 0.065	1.05 ± 0.2	1.09 ± 0.17	1.04 ± 0.048	1.01 ± 0.051
UniProt P54274|P54274-2	1.14 ± 0.12	1.27 ± 0.17	1.43 ± 0.17	1.69 ± 0.26	1.58 ± 0.25	1.88 ± 0.35
SAP30 (UniProt O75446)	0.93 ± 0.092	0.952 ± 0.092	0.907 ± 0.073	0.971 ± 0.15	0.96 ± 0.044	0.915 ± 0.13
UniProt P08243|P08243-2|P08243-3	1.1 ± 0.13	1.1 ± 0.12	1.1 ± 0.11	1.03 ± 0.14	1.15 ± 0.12	1.09 ± 0.097
UniProt P61225	1.01 ± 0.074	0.921 ± 0.091	0.92 ± 0.082	0.846 ± 0.11	0.932 ± 0.065	0.932 ± 0.016
RBM25 (UniProt P49756)	1.21 ± 0.074	1.33 ± 0.12	1.68 ± 0.22	2.25 ± 0.24	2.63 ± 0.34	3.08 ± 0.38
EIF2S1 (UniProt P05198)	1.04 ± 0.043	1.05 ± 0.034	1.02 ± 0.027	1.04 ± 0.07	1.06 ± 0.053	1.05 ± 0.051
UniProt P25398	0.879 ± 0.058	0.861 ± 0.073	0.813 ± 0.071	0.817 ± 0.087	0.761 ± 0.043	0.779 ± 0.061
UniProt P49761|P49761-1|P49761-3	1.317 ± 0.008	1.56 ± 0.035	1.54 ± 0.018	1.43 ± 0.13	1.81 ± 0.23	2.065 ± 0.019
ZBTB11 (UniProt O95625)	1.03 ± 0.057	1.004 ± 0.0071	1.03 ± 0.053	0.949 ± 0.021	0.97 ± 0.015	0.979 ± 0.04
AP3M2 (UniProt P53677)	1.09 ± 0.019	1.08 ± 0.016	1.13 ± 0.043	1.02 ± 0.047	1.06 ± 0.051	1.08 ± 0.069
UniProt P56381	2.11 ± 1.8	0.927 ± 0.037	0.827 ± 0.014	1.2 ± 0.39	0.93 ± 0.067	0.875 ± 0.046
PPP2CA (UniProt P67775)	0.959 ± 0.061	0.925 ± 0.0053	0.908 ± 0.021	0.962 ± 0.033	0.9033 ± 0.007	0.9 ± 0.085
GALT (UniProt P07902)	0.994 ± 0.016	0.972 ± 0.068	0.983 ± 0.053	0.9753 ± 0.0077	0.935 ± 0.029	0.947 ± 0.02
LSM11 (UniProt P83369)	1.32 ± 0.26	1.26 ± 0.15	1.4 ± 0.17	1.62 ± 0.32	1.46 ± 0.2	1.69 ± 0.4
SPN (UniProt P16150)	0.828 ± 0.17	0.803 ± 0.16	0.812 ± 0.13	0.835 ± 0.14	0.765 ± 0.094	0.71 ± 0.2
